The list is not random: actives were taken first. Their share in the collection is about 2.2%.
APP 5UTR inh = inhibitors of APP translation via 5'UTR reporter, primary screen, APP 5'UTR luciferase, SH-SY5Y cells | SH-SY5Y APP 5'UTR-luciferase reporter, luminescence | inhibition, % at 2 µM | 190,000 tested, 0.82% active | AID 1285, 2008;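 active means inhibition above a set limit, derived from the sample mean plus 3 SD, cut at about 45% in these data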
IEC-6 cytotox = cytotoxicity in IEC-6 intestinal epithelial cells, primary screen, cytotoxicity control for KLF5 inhibitor project, cell-based, luminescence | IEC-6 cytotoxicity, luminescence viability | inhibition, % at 5 µM | 290,000 tested, 0.78% active | AID 1825, 2009; in the data active means inhibition above about 22%
BaF3 tox = parental Ba/F3 cell viability inhibition, counter-screen for JAK2V617F inhibitor project, murine pro-B, CellTiter-Glo luminescence | CellTiter-Glo ATP luminescence | inhibition, % at 5.6 µM | 220,000 tested, 1.1% active;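 active means inhibition above a per-campaign cutoff, the mean inhibition of all tested compounds plus 3 SD, cut at about 27% in these data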
Ba/F3 V617F tox = reduced viability of JAK2V617F-dependent Ba/F3 cells, primary screen, JAK2V617F inhibitor project, cell-based, Ba/F3 EpoR-JAK2V617F, luminescence; ATP luminescence; inhibition, % at 5.6 µM; 220,000 tested, 1.1% active;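 active means inhibition above the campaign mean plus 3 SD over all tested compounds, cut at about 24% in these data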;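 further: cytokine-independent growth of Ba/F3 cells driven by EpoR plus mutant JAK2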
KLF5 inh = KLF5 expression inhibitors, primary screen, DLD-1 cells, luminescence. AID 1700, 2009. inhibition, % at 5 µM. DLD-1 KLF5 promoter-luciferase reporter. 290,000 tested, 0.23% active;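 active means inhibition above a per-plate limit of that plate's mean compound inhibition plus 3 SD, cut at about 60% in these data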;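 further: higher means less KLF5 promoter-driven luciferase light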
aSyn UTR inh = MLPCN primary screen, SNCA 5' untranslated region | alpha-synuclein 5'UTR reporter, inhibitor activity | inhibition, % (tested at 7.5 µM) | 300,000 tested, 0.82% active | AID 1813, 2009; in the data active means inhibition above about 60%;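 further: H4 neuroglioblastoma cells stably carrying SNCA 5'UTR luciferase fusion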
Numbers stand for hits; – = inactive; · = no result given.

SMILES | APP 5UTR inh | IEC-6 cytotox | BaF3 tox | Ba/F3 V617F tox | KLF5 inh | aSyn UTR inh
CCOC(=O)c1c(NC(=O)c2ccc(S(=O)(=O)N3CCOCC3)cc2)sc2c1CCN(C)C2 | – | – | 33 | – | – | ·
COc1ccc(/C=C/C(=O)N(c2ccccn2)C2CCCCC2)cc1OC | – | – | – | – | – | –
COc1ccc(NC(=O)CSc2nc3ccccc3c3nc4ccccc4n23)cc1 | 81 | – | – | – | – | ·
Cc1cc(C(=O)N/N=C\c2cc(C(C)(C)C)ccc2O)n[nH]1 | · | – | · | · | – | 75
O=C(O)C1C2CCC(O2)C1C(=O)Nc1ccc(Cl)cc1F (configuration not stated) | · | – | · | · | – | –
O=C(Nc1ccc(Cl)c(Cl)c1)Nc1ccc(N2CCCC2)c(S(=O)(=O)Nc2ccccc2Cl)c1 | – | – | – | – | – | 95
COc1cccc(N2CCN(C(=O)c3ccc(CS(=O)Cc4ccc(C)cc4)o3)CC2)c1 (configuration not stated) | · | – | · | · | – | –
FC(F)(F)c1cc(-c2ccccc2)nc(N2CCCCCC2)n1 | – | – | – | – | – | –
CCOC(=O)N1CCN(c2ncnc3c2cnn3-c2ccc(Cl)cc2)CC1 | – | – | – | – | – | –
Cc1ccc(-n2nc3c(=O)n(CCCC(=O)NCc4ccc(Cl)cc4)nc(C)c3c2C)cc1 | · | – | · | · | – | 62
O=C(NCc1cccs1)c1nc2c(nnn2Cc2ccccc2Cl)c(=O)[nH]1 | – | – | – | – | – | 77
O=C(CCN1CCN(c2ccccc2)CC1)N/N=C/c1ccccc1O | – | – | – | – | – | 71
C(=C1/CCCC2=C1Nc1ncnn1C2c1ccccc1)/c1ccccc1 (configuration not stated) | – | 26 | 54 | 55 | – | –
CC(/C=C1\SC(=O)N(CCCC(=O)O)C1=O)=C\c1ccccc1 | 78 | – | – | – | – | 103
Cc1ccccc1NS(=O)(=O)c1ccc(NC(=O)N2CCCCC2)cc1 | · | – | · | · | – | –
CCCCNC(=O)C1CCC(CNc2nc(=S)[nH]c3ccccc23)CC1 (configuration not stated) | – | – | – | – | – | –
CCOCCCNC(=O)CN1CCN(Cc2ccccc2C)C1=O | – | – | – | – | – | –
O=[N+]([O-])c1ccc(C[n+]2ccc(Cc3ccccc3)cc2)cc1 | – | – | 37 | – | – | –
CCCS(=O)(=O)N1CCCC(C(=O)c2cccc(Cl)c2)C1 (configuration not stated) | – | – | – | – | – | –
O=C(Nc1nnc(-c2ccc(Cl)cc2)o1)C1CCCCC1 | · | · | · | · | · | –
CCCCNC(C(=O)Nc1cccc(S(=O)(=O)N2CCOCC2)c1)c1ccccc1 (configuration not stated) | – | – | 36 | – | – | –
CCN(CC)CCCNc1ccc(-c2nnc(-c3ccc(OCC(C)C)cc3)o2)cn1 | · | – | · | · | – | 121
CCOC(=O)C(=CNc1cc(C)nn1-c1ccc(C)cc1)C(=O)OCC | – | – | – | 24 | – | –
CC(=O)c1ccccc1OC(=O)COc1ccc(Cl)cc1C | – | – | – | – | – | –
CC1=C/C(=N\OS(=O)(=O)c2ccccc2)C(C(C)C)=CC1=O | 96 | – | 78 | 86 | – | ·
SMILES | APP 5UTR inh | IEC-6 cytotox | BaF3 tox | Ba/F3 V617F tox | KLF5 inh | aSyn UTR inh
CCOc1cc(C2C(C#N)=C(N)OC(C)=C2C(C)=O)c(Br)c(Br)c1OC(C)C (configuration not stated) | 66 | – | – | – | – | –
C=CCOc1ccccc1CNc1cccc(F)c1 | 57 | – | – | – | – | –
Cc1ccc2c(c1)sc(=NC(=O)c1cccs1)n2C | – | – | – | – | – | 85
Cc1ccc2nc(/C(C#N)=C\c3ccc(N4CCOCC4)o3)[nH]c2c1 | – | – | 41 | – | – | –
CCc1ccc(S(=O)(=O)Nc2cc(SCC(=O)O)c(O)c3ccccc23)cc1 | – | – | – | – | – | –
O=C(CSCc1ccc([N+](=O)[O-])cc1)N/N=C/c1cccnc1 | – | – | – | – | – | –
N=c1ccn(Cc2cccc(Cl)c2)cc1 | – | – | 66 | 88 | – | –
COc1ccc(NC(=O)NC2CCCCCCC2)c(OC)c1 | · | – | · | · | – | ·
O=c1cc2oc3cc(O)c(O)cc3c(-c3ccccc3[N+](=O)[O-])c-2cc1O | · | – | · | · | – | 71
COc1cc(Cn2c(-c3nonc3N)nc3ccccc32)ccc1C | 90 | – | – | – | – | 96
COc1cc(C(=O)O/N=C2/C=C(C)C(=O)C=C2C)cc(OC)c1OC | – | – | – | – | – | –
COc1ccc(Cl)cc1NC(=O)CN(C)CC(=O)Nc1ccc(Br)cc1 | – | – | – | – | – | –
Cc1nn(Cc2cccc(Oc3ccccc3)c2)c(C)c1NC(=O)NC12CC3CC(CC(C3)C1)C2 | – | – | – | – | – | –
O=C(Nc1cccc(S(=O)(=O)Nc2ccc(Cl)cc2)c1)c1ccc(Cl)nc1 | – | – | 52 | 41 | – | –
O=C(Cn1ncnn1)OCc1ccccc1Cl | 68 | – | – | – | – | –
O=C(COc1ccccc1)Nc1ccc(-c2nnc(-c3ccco3)o2)cc1 | – | – | – | – | – | –
CC(=O)Oc1c(C)c(=O)n(C)c2ccccc12 | – | – | 42 | 66 | – | –
CCCCn1c(N)c(N(CCC(C)C)C(=O)Cc2ccc(S(=O)(=O)N3CCOCC3)s2)c(=O)[nH]c1=O | · | · | · | · | · | –
O=C(Nc1ccc2ccccc2c1)c1cnccn1 | – | – | – | – | – | –
CCOC(=O)c1ccc(NC(=S)NC2CC(C)(C)NC(C)(C)C2)cc1 | – | – | – | – | – | –
Cc1ccccc1C(=O)Nc1ccc(-c2nc3ccc(C(=O)c4ccccc4)cc3[nH]2)cc1 | – | – | – | – | – | –
NC(Cc1c[nH]c2ccc(OCc3ccccc3)cc12)C(=O)O (configuration not stated) | · | – | · | · | – | –
COC(=O)c1nn(-c2ccc(OC)cc2)c(=O)cc1O | – | – | – | – | – | –
CSc1cccc(-n2cc(-c3ccc4c(c3)OCO4)[nH]c2=O)c1 | – | – | 29 | – | – | –
Cc1cc(C(=O)N/N=C/c2cc(Br)ccc2OC(=O)c2ccc(Br)cc2)n[nH]1 | – | – | – | – | – | 84
CC(=O)c1ccc(S(=O)(=O)N2CCCc3ccccc32)cc1 | · | – | · | · | – | –
CCCn1cnc2scc(-c3ccc(C)cc3)c2c1=O | – | – | – | – | – | –
CCc1cn([C@H]2C[C@H](O)[C@@H](CO)O2)c(=O)[nH]c1=O | – | – | – | – | – | –
Cc1ccc2nc(N(CCCN(C)C)C(=O)c3ccco3)sc2c1 | – | – | – | – | – | –
